Assay results: the supplement of paper PMC9844399
Counter-ions that a name gives are not always drawn.

System: HeLa
Assay: nuclear count per well, robust Z-score vs DMSO; higher = more cells (less toxicity)
Details: 10 µM; 6 h
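Also: Hoechst-stained nuclei counted by automated confocal imaging of four fields per well in 384-well plates, with the robust Z-score based on the per-plate DMSO median and robust SD.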

| Compound | nuclear count per well |
| --- | --- |
| CCCCCCCCCCCCCCCCOC[C@@H](O)COP(=O)([O-])OCC[N+](C)(C)C | -0.362 |
| Oc1ccccc1-c1ccccc1 [2-Phenylphenol] | 0.198 |
| CCNC(=O)C1OC(n2cnc3c(N)ncnc32)C(O)C1O (stereo unspecified) [5'-N-Ethylcarboxamidoadenosine (NECA)] | 0.635 |
| CCN(C)C(=O)Oc1cccc([C@H](C)N(C)C)c1 [Rivastigmine Tartrate] | -0.0307 |
| CN1C(=O)C(O)N=C(c2ccccc2)c2cc(Cl)ccc21 (stereo unspecified) [Temazepam] | 0.222 |
| CCCCC/C=C\C/C=C\C/C=C\C=C\[C@H](CCCC(=O)O)OO | 0.401 |
| C=C1C/C(=C/C)C(=O)O[C@@H]2CCN3CC=C(COC(=O)[C@]1(C)O)[C@H]23 [Seneciophylline] | 0.668 |
| CCCCC[C@@H](/C=C/C=C\C/C=C\C/C=C\CCCC(=O)O)OO | -0.172 |
| CN1C(=O)CN=C(c2ccccc2)c2cc(Cl)ccc21 [Diazepam] | 0.271 |
| CCOC(=O)CN1C(=O)CC(C[C@@H](O)C2C[C@@H](C)C[C@H](C)C2=O)CC1=O (stereo partly specified) [Cycloheximide-N-ethylethanoate] | -0.108 |
| NCC(CC(=O)O)c1ccc(Cl)cc1 (stereo unspecified) [Baclofen] | -0.529 |
| C=C(C)[C@H]1Cc2c(ccc3c2O[C@@H]2COc4cc(OC)c(OC)cc4[C@@H]2C3=O)O1 [Rotenone] | -2.82 |
| O=C1Nc2ccc(Cl)cc2C(c2ccccc2Cl)=NC1O (stereo unspecified) [Lorazepam] | 1.02 |
| Cc1cc2c(C(C)C)c(O)c(O)c(C=O)c2c(O)c1-c1c(C)cc2c(C(C)C)c(O)c(O)c(C=O)c2c1O [Gossypol from cotton seeds] | -0.581 |
| CC(C)C[C@H](CN)CC(=O)O [Pregabalin] | 0.726 |
| COc1cc2c(c3oc(=O)c4c(c13)CCC4=O)[C@@H]1CCO[C@@H]1O2 [Aflatoxin B2] | 1.49 |

| Compound | nuclear count per well |
| --- | --- |
| C=CCN1C[C@H](C(=O)N(CCCN(C)C)C(=O)NCC)C[C@@H]2c3cccc4[nH]cc(c34)C[C@H]21 [Cabergoline] | -0.326 |
| COC1=CC(=O)O[C@@H](/C=C/c2ccccc2)C1 | -0.213 |
| CCCCCCCCCCCCCC(=O)O[C@@H]1[C@@H](C)[C@@]2(O)[C@@H](C=C(CO)C[C@]3(O)C(=O)C(C)=C[C@@H]23)[C@@H]2C(C)(C)[C@]12OC(C)=O [Phorbol 12-myristate 13-acetate] | -0.439 |
| CC(C)N(CCC(C(N)=O)(c1ccccc1)c1ccccn1)C(C)C (stereo unspecified) [Disopyramide] | 0.233 |
| C[C@@H]1C[C@@H]([C@H](O)CC2CC(=O)NC(=O)C2)C(=O)[C@@H](C)C1 [Cycloheximide] | -3.22 |
| CC[C@@]1(O)C(=O)OCc2c1cc1n(c2=O)Cc2cc3ccccc3nc2-1 [Camptothecin] | -3.84 |
| CCCCC/C=C\C/C=C\C/C=C\C/C=C\CCCC(=O)NCCO [Anandamide (20:4, n-6)] | 0.624 |
| O[C@H]1[C@H]2[C@H](O)CCCN2C[C@H]1O [swainsonine] | 1.06 |
| COc1ccc(C[C@H]2NC[C@H](O)[C@H]2OC(C)=O)cc1 [Anisomycin] | -7.47 |
| C[C@]1(O)CC[C@H]2[C@@H]3CCC4=CC(=O)CC[C@]4(C)[C@@]3(F)[C@@H](O)C[C@@]21C [Fluoxymesterone] | -0.818 |
| CC(C)[C@@H]1NC(=O)[C@H](C)OC(=O)[C@@H](C(C)C)NC(=O)[C@@H](C(C)C)OC(=O)[C@H](C(C)C)NC(=O)[C@H](C)OC(=O)[C@@H](C(C)C)NC(=O)[C@@H](C(C)C)OC(=O)[C@H](C(C)C)NC(=O)[C@H](C)OC(=O)[C@@H](C(C)C)NC(=O)[C@@H](C(C)C)OC1=O [Valinomycin] | -0.196 |
| C=C1C[C@@H]2[C@H](CC[C@]3(C)C(=O)CC[C@@H]23)[C@@]2(C)C=CC(=O)C=C12 [Exemestane] | 0.117 |
| Cn1c(CCCC(=O)O)nc2cc(N(CCCl)CCCl)ccc21 | 0.521 |
| CN1[C@@H]2C[C@@H](OC(=O)[C@H](CO)c3ccccc3)C[C@H]1[C@@H]1O[C@@H]12 | 0.546 |
| CC[C@@H]1/C=C/C=C/C[C@H](C)[C@H](O)[C@](C)(O)C(=O)[C@H](C)[C@@H](O)[C@H](C)C(=O)[C@H](C)[C@@H](O)[C@H](C)/C=C/C(=O)O[C@H]2[C@@H](C)[C@@H](CC1)O[C@@]1(CC[C@@H](C)[C@@H](C[C@H](C)O)O1)[C@@H]2C [Oligomycin A] | 0.149 |
